Data on 35 molecules can be found in ChEMBL document CHEMBL3433997, “St. Jude Leishmania screening dataset” (2016).

What all share (type): functional
For assay [1], the target named is Solute carrier family 2, facilitated glucose transporter member 1 (Homo sapiens) (UniProt P11166). Nature of the assay: ST_JUDE_LEISH: Cytotoxicity at 2uM final concentration against transgenic Leishmania Mexicana promastigotes LmGLUT1 that are glucose transport deficient and complemented with the human glucose transporter GLUT1. Activity is measured by DNA content using SYBR green in vitro.
Chain of Solute carrier family 2, facilitated glucose transporter member 1 (Homo sapiens) (P11166 whole entry): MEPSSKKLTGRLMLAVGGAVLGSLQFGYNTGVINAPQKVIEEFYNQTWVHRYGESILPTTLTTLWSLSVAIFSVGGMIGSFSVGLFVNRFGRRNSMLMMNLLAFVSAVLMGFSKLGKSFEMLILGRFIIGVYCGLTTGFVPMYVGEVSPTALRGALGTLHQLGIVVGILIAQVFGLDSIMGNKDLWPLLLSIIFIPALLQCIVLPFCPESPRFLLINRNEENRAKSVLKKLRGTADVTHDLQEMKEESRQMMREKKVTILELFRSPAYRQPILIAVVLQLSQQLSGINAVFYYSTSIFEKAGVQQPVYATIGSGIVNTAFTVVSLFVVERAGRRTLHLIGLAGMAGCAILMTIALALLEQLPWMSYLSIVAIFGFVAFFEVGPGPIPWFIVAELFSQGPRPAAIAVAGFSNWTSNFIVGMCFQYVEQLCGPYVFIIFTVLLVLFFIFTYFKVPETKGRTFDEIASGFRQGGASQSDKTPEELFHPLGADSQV

In assay [2] the target is Hexose transporter 1 (Plasmodium falciparum) (UniProt O97467). Nature of the assay: ST_JUDE_LEISH: Cytotoxicity at 2uM final concentration against transgenic Leishmania Mexicana promastigotes LmPfHT that are glucose transport deficient and complemented with the Plasmodium falciparum hexose transporter. Activity is measured by DNA content using SYBR green in vitro.
The target in assay [3] is Glucose transporter (Leishmania mexicana) (UniProt O61059). Nature of the assay: ST_JUDE_LEISH: Cytotoxicity at 2uM final concentration against transgenic Leishmania Mexicana promastigotes LmGT2 that are glucose transport deficient and complemented with the L. Mexicana glucose transporter 2. Activity is measured by DNA content using SYBR green in vitro.

In general, inhibition refers to the change of the read-out against control, counted positive when it falls. For the molecule `CC(C)c1cc(N)c2cc(NC(=O)COCC(=O)Nc3ccc4nc(C(C)C)cc(N)c4c3)ccc2n1`, the figures for the inhibition in assay [1], in assay [2] and in assay [3] were 5.18%, 5.67% and 5.02%, respectively.
`O=C(NCCCCN1CCC(c2cccc3ccccc23)CC1)c1ccc(NC(=O)c2ccc(Cl)cc2)cc1`: the inhibition in assay [1] stood at 1.07%; in assay [2], 0.25%; in assay [3] it was 0.68%.
Regarding `CCCN1CCN(CCNC(=O)c2cccc(Nc3nccc(Nc4ccc(Oc5ccccc5)cc4)n3)c2)CC1`, the inhibition in assay [1] turned out to be 0.38%; in assay [2], 0.74%; in assay [3] it was 1.04%.
Turning to `COc1ccc2ncc(F)c(NC(=O)C3CCC(NCc4cc5c(F)cccc5[nH]4)CC3)c2n1` (stereo not given), the inhibition in assay [1] came to 77.5%; in assay [2], 80.8%; in assay [3], 77.4%.
Regarding `COc1cc(Nc2ncnc3cc(OC)c(OC)cc23)cc([N+](=O)[O-])c1`, the inhibition in assay [1] is -1.65%; in assay [2], 0.11%; in assay [3] it was -0.41%.
On to `N#Cc1cccc(NC(=O)NC2CCN(CCCCCNC(=O)/C=C/c3ccc(Cl)c(Cl)c3)CC2)c1`, for which the inhibition in assay [1] turned out to be 4.68%; in assay [2] it was 5.86%; in assay [3] it was 8.54%.
The matching figures for `COc1ccc2[nH]c(C)cc(=NN=Cc3cccc(F)c3)c2c1`: 5.17%, 5.7% and 2.61%.
Regarding `O=S(=O)(Nc1ccc(CCN2CCC(N3CCCCC3)CC2)cc1)c1cccc2cccnc12`, the inhibition in assay [1] came to 3.76%; in assay [2] it was 3.39%; in assay [3] it was 1.88%.
For the molecule `C=C(C)Cn1cc(C2CCN(CCN3CCC(CNC(=O)c4ccc(-c5ccc(C#N)cc5)cc4)CC3)CC2)c2ccccc21`, the inhibition in assay [1] stood at 7.94%; in assay [2], 4.28%; in assay [3], 5.17%.
For the molecule `Cc1cc(=NN=CC=Cc2ccccc2)c2cc(F)ccc2[nH]1`, the figures for the inhibition in assay [1], in assay [2] and in assay [3] were 0.37%, 0.85% and 0.04%, respectively.
Turning to `CC(C)(C)NCCN(Cc1ccc(-c2ccc(C(F)(F)F)cc2)cc1)C(=O)Cn1c(SCc2ccc(F)cc2)nc(=O)c2c1CCC2`, the inhibition in assay [1] came out at 0.94%; in assay [2], 1.75%; in assay [3], 1.74%.
`CCOc1cc(Cc2cnc(N)nc2N)cc(OCC)c1OCC`: the inhibition is 4.33% in assay [1], 1.8% in assay [2] and 9.33% in assay [3].
Turning to `Cc1ccc(CNC(=O)c2cc3c(=O)n4cccc(C)c4nc3n(CCN3CCOCC3)c2=N)cc1`, the inhibition in assay [1] was -0.35%; in assay [2] it was 1%; in assay [3], 1.48%.
The matching figures for `CCN(CC)CCN(Cc1ccc(-c2ccc(C(F)(F)F)cc2)cc1)C(=O)Cn1c(CCc2cc(F)c(F)cc2F)nc(=O)c2ccccc21`: 13.6%, 12.3% and 12.8%.
The matching figures for `COc1cc2c(cc1OC)C(C(=O)Nc1cc(OC)c(OC)c(OC)c1)C(c1ccc(SC)cc1)N(C)C2=O` (stereo not given): 1.51%, 0.98% and 2.73%.
In the case of `NC(=O)c1ccsc1NC(=O)CNC(c1ccccc1)c1ccc(Cl)cc1` (stereo not given), the inhibition is 6.13% in assay [1], 2.82% in assay [2] and 1.74% in assay [3].
For `CN(C)c1cc(NC(=O)Nc2ccccc2)c2ccccc2n1`, in that order: 2.21%, 5.06% and 2.82%.
For `O=C(CCCCCNC(=O)c1ccc(O)c(-c2ccc(Cl)c(Cl)c2)c1)NCCN1CCOCC1`, the inhibition in assay [1] worked out at 4.35%; in assay [2] it was 3.57%; in assay [3], 2.65%.
For `Cc1ccc(C2CCN(CCCCNC(=O)c3ccc(NC(=O)c4ccc(Cl)cc4)cc3)CC2)c(OCC(F)(F)F)c1`, the inhibition turned out to be 0.04% in assay [1], 1.32% in assay [2] and 0.66% in assay [3].
On to `CCN(CCCN1CCCCC1)c1cc(C)nc(Nc2ccc(Cl)cc2)n1`, for which the inhibition in assay [1] came out at 1.87%; in assay [2] it was 2.6%; in assay [3] it was 1.8%.
Turning to `Fc1ccc(-c2cncc(Nc3ccncc3)n2)cc1`, the inhibition stood at 6.02% in assay [1], 7.91% in assay [2] and 8.39% in assay [3].
For the molecule `CC(=O)N[C@H](C(=O)Nc1ccc(-c2ccc(-c3nc4cc(C(F)(F)F)ccc4[nH]3)s2)cc1)C(C)C`, the inhibition in assay [1] was found to be 5.68%; in assay [2] it was 5.3%; in assay [3], 4.22%.
On to `COc1cc2c(cc1OC)CN(c1cc(N)c3cc(OC)c(OC)cc3n1)CC2`, for which the inhibition in assay [1] is 1.34%; in assay [2], 0.25%; in assay [3], -1.39%.
Turning to `CC(C)(C)SC1SC(SC(C)(C)C)C(OC(=O)c2ccccc2)C(OC(=O)c2ccccc2)C1OC(=O)c1ccccc1` (stereo not given), the inhibition in assay [1] is -0.52%; in assay [2], -0.69%; in assay [3] it was -0.49%.
Regarding `Cc1ccc(C)c(NC(=O)Nc2ccc(Nc3nc(C)cc(N4CCOCC4)n3)cc2)c1`, the inhibition was 1.4% in assay [1], 0.2% in assay [2] and -5.61% in assay [3].
On to `CN(C)CCOc1ccc(-c2cc(-c3ccnc(N)n3)c(-c3ccc(Cl)c(O)c3)o2)cc1`, for which the inhibition in assay [1] worked out at 1.34%; in assay [2], 1.5%; in assay [3], 2.71%.
For `CNCCNCc1cccc(-c2cccc(-c3nc4cc(F)ccc4[nH]3)c2)c1`, in that order: 10.2%, 7.92% and 7.49%.
On to `CC1(C)N=C(N)N=C(N)N1c1ccc(Oc2ccccc2)cc1`, for which the figures for the inhibition in assay [1], in assay [2] and in assay [3] were 1.59%, 1.71% and 2.8%, respectively.
Turning to `COc1ccccc1CCNC(=O)c1cc(Br)cc(N2CCN(c3ccncc3)CC2)c1`, the inhibition in assay [1] is 1.16%; in assay [2], 2.75%; in assay [3] it was 0.04%.
On to `Cc1cccc2nc(-c3cccc(-c4ccc(NC(=O)c5ccoc5)cc4)c3)[nH]c12`, for which the figures for the inhibition in assay [1], in assay [2] and in assay [3] were -0.27%, 2.14% and -1.09%, respectively.
For `COc1ccc(NC(=O)c2ccc(-c3cc(NC(=O)c4ccnc(N5CCCC5)c4)ccc3C)s2)cc1N1CCN(C)CC1`, the inhibition was -1.75% in assay [1], 0.73% in assay [2] and -1.93% in assay [3].
`CCc1c(CCNCCCCCCNCCc2ccc(OC)cc2)ccc(OC)c1OC`: the inhibition in assay [1] was 5.63%; in assay [2] it was 5.5%; in assay [3], 5.8%.
Consider `O=C(NCc1ccccc1)NC1CCN(c2ccnc3cc(Cl)ccc23)C1` (stereo not given), for which the inhibition in assay [1] was -2.48%; in assay [2] it was 0.99%; in assay [3], 0.94%.
In the case of `CS(=O)(=O)NCCCNCc1cccc(-c2cccc(-c3nc4cc(F)ccc4[nH]3)c2)c1`, the inhibition was 1.53% in assay [1], 1.37% in assay [2] and -0.27% in assay [3].
For the molecule `CN(C)c1ccc(CN2CCC(CNC(=O)c3cc(-c4ccccc4Cl)cs3)C2)cc1` (stereo not given), the inhibition in assay [1] is 0.57%; in assay [2], -3.68%; in assay [3], 0.7%.
